Experimental data reported in the supplement of paper PMC4840960.
± gives the standard deviation of the averaged measurements.

How the values were obtained:
[1] = tested on: E18 rat cortical neuron-glia co-culture; assay: fiber score / MBP score (myelination specific beyond OL differentiation) (ratio); higher = more myelination-specific MBP alignment; conditions: treatment time: 8 days (DIV5-DIV13)
Outline: (§1)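 Primary E18 rat cortical co-cultures (papain-dissociated, 20,000 cells/well on poly-d-lysine/laminin 96-well plates) received library compounds at 1 or 5 µM in myelination medium from DIV5 to DIV13. Cells were fixed in 4 % paraformaldehyde and immunostained for MBP and Olig2 with DAPI, and four 10X fields per well in duplicate wells were analysed. The read-out is fiber score (continuous MBP fiber length per Olig2+ nucleus) divided by MBP score (thresholded MBP area × intensity per Olig2+ nucleus).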

[2] = tested on: E18 rat cortical neuron-glia co-culture; assay: myelination (MBP fiber length per Olig2+ nucleus), % of 1 µM DAPT response (DMSO = 0) (% of DAPT); higher = more myelination, active = 50 or more; conditions: treatment time: 8 days (DIV5-DIV13)
Outline: as §1, with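 “Myelination was continuous straight” for “The read-out is fiber score (continuous”, “nucleus, normalised to 0.1 % DMSO (0) and a 1 µM positive control (100).” for “nucleus) divided by MBP score (thresholded MBP area × intensity per Olig2+ nucleus).”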

Compound | fiber score / MBP score ([1]; 1 µM) | fiber score / MBP score ([1]; 5 µM) | myelination ([2]; 1 µM) | myelination ([2]; 5 µM)
O=[N+]([O-])c1cccc2cn[nH]c12 [7-Nitroindazole] | 0.691 | 0.753 | -9.77 (inactive) | -5.65 (inactive)
Nc1nc(F)nc2c1ncn2[C@@H]1O[C@H](CO)[C@@H](O)[C@@H]1O [Fludarabine] | 0.675 | 0.885 | -29.4 (inactive) | 34.3 (inactive)
CCOC(=O)OC(C)OC1=C(C(=O)Nc2ccccn2)N(C)S(=O)(=O)c2ccccc21 (centres undefined) [Ampiroxicam] | 0.796 | 1.01 | -15.1 (inactive) | -4.42 (inactive)
NC(=O)OCC(COC(N)=O)c1ccccc1 [Felbamate] | 0.591 | 0.769 | -15.5 (inactive) | -10.2 (inactive)
Cc1nccn1CC1CCc2c(c3ccccc3n2C)C1=O (centres undefined) [Ondansetron] | 0.73 ± 0.022 | 0.404 ± 0.053 | -25.6 (inactive) | -35.8 (inactive)
COc1cc(OC)c(C(=O)CCCN2CCCC2)c(OC)c1 [Buflomedil] | 0.901 | 0.768 | -13.2 (inactive) | -13.3 (inactive)
N=C(N)NC(=O)c1nc(Cl)c(N)nc1N [Amiloride] | 0.887 | 0.827 | -12.4 (inactive) | 16.9 (inactive)
C[C@]12CCC(=O)C=C1CC[C@@H]1[C@@H]2C(=O)C[C@@]2(C)[C@H]1CC[C@]2(O)C(=O)CO [Cortisone] | 0.752 | 0.764 | -12.4 (inactive) | -10.5 (inactive)
CC1=C(/C=C/C(C)=C/C=C/C(C)=C/C(=O)O)C(C)(C)CCC1 [Retinoic Acid] | 0.93 | 0.533 | -3.28 (inactive) | -10.5 (inactive)
CC(=O)NCCCCCCNC(C)=O [Hexamethylene bisacetamide] | 0.663 | 0.981 | -0.00866 (inactive) | -2.54 (inactive)
CC(CCc1ccccc1)NCC(O)c1ccc(O)c(C(N)=O)c1 (centres undefined) [Labetalol] | 0.511 | 0.693 | -16.1 (inactive) | -9.26 (inactive)
C[C@H](N[C@@H](CCc1ccccc1)C(=O)O)C(=O)N1CCC[C@H]1C(=O)O [Enalaprilat] | 0.936 | 0.731 | -2.57 (inactive) | -9.9 (inactive)
CCCCN1CCCC1CNC(=O)c1cc(C#N)c2ccccc2c1OC (centres undefined) [Nafadotride] | 0.516 | 0.414 | -15 (inactive) | -20.4 (inactive)
Nc1nc2c(ncn2COC(CO)CO)c(=O)[nH]1 [Ganciclovir] | 0.944 | 1 | -5.82 (inactive) | 7.82 (inactive)
CCCCC[C@H](O)/C=C/[C@H]1[C@H](O)CC(=O)[C@@H]1CCCCCCC(=O)O [Alprostadil] | 1.12 | 0.695 | -1.94 (inactive) | -7.47 (inactive)
c1ccc2[nH]c(-c3cscn3)nc2c1 [Thiabendazole] | 1.05 | 0.885 | 0.461 (inactive) | -0.348 (inactive)
Cc1onc(-c2ccccc2)c1-c1ccc(S(N)(=O)=O)cc1 [Valdecoxib] | 0.873 | 0.733 | -12.1 (inactive) | -45.9 (inactive)
CCOC(=O)[C@H](CCc1ccccc1)N[C@@H](C)C(=O)N1CCC[C@H]1C(=O)O [Enalapril] | 0.732 | 0.734 | -22.3 (inactive) | -27.5 (inactive)
Fc1cncnc1 [5-fluoropyrimidine] | 0.595 | 0.899 | -17.3 (inactive) | 4.98 (inactive)
CN(C)CCCSc1ccccc1NC(=O)/C=C/c1ccccc1 [Cinanserin] | 0.858 | 0.995 | -5.83 (inactive) | 9.08 (inactive)
Cc1nc2ccccn2c(=O)c1CCN1CCC(C(=O)c2ccc(F)cc2)CC1 [Pirenperone] | 0.876 | 0.646 | -7.44 (inactive) | -11.5 (inactive)
CCS(=O)(=O)CCn1c([N+](=O)[O-])cnc1C [Tinidazole] | 0.727 | 0.706 | -10.7 (inactive) | -14.2 (inactive)
NC[C@H]1CC[C@H](C(=O)Oc2ccc(CCC(=O)O)cc2)CC1 [Cetraxate] | 1.07 | 0.791 | 4.64 (inactive) | -18.2 (inactive)
C[C@@H]1O[C@@H](OC[C@H]2O[C@@H](Oc3c(-c4ccc(O)c(O)c4)oc4cc(O)cc(O)c4c3=O)[C@H](O)[C@@H](O)[C@@H]2O)[C@H](O)[C@H](O)[C@H]1O [Rutin] | 0.757 | 0.905 | -12 (inactive) | -4.44 (inactive)
C=CC1=C(C(=O)O)N2C(=O)[C@@H](NC(=O)/C(=N\OCC(=O)O)c3csc(N)n3)[C@H]2SC1 [Cefixime] | 0.945 | 1.4 | – | 28.9 (inactive)

Compound | fiber score / MBP score ([1]; 1 µM) | fiber score / MBP score ([1]; 5 µM) | myelination ([2]; 1 µM) | myelination ([2]; 5 µM)
CC(C)[C@H]1CC[C@H](C(=O)N[C@H](Cc2ccccc2)C(=O)O)CC1 [Nateglinide] | 0.796 | 0.739 | -12.6 (inactive) | -10.9 (inactive)
CN1CCN(CC/C=C2/c3ccccc3Sc3ccc(S(=O)(=O)N(C)C)cc32)CC1 [Thiothixene] | 0.826 | 1.29 | -6.05 (inactive) | 42.5 (inactive)
CN1CCN(CCCN2c3ccccc3Sc3ccc(Cl)cc32)CC1 [Prochlorperazine] | 0.297 | 1.56 | -45.4 (inactive) | -29.6 (inactive)
CN(C)[C@@H]1C(O)=C(C(N)=O)C(=O)[C@@]2(O)C(O)=C3C(=O)c4c(O)cccc4[C@@](C)(O)[C@H]3[C@H](O)[C@@H]12 [Oxytetracycline] | 0.993 | 0.668 | -5.3 (inactive) | -10.5 (inactive)
COc1c(N2C[C@@H]3CCCN[C@@H]3C2)c(F)cc2c(=O)c(C(=O)O)cn(C3CC3)c12 [Moxifloxacin] | 0.766 | 0.689 | -12.3 (inactive) | -17.6 (inactive)
Cc1onc(-c2c(Cl)cccc2Cl)c1C(=O)N[C@@H]1C(=O)N2[C@@H]1SC(C)(C)[C@@H]2C(=O)O [Dicloxacillin] | 1.04 | 0.655 | 5.21 (inactive) | -8.6 (inactive)
CN1CCC(=C2c3ccccc3C=Cc3ccccc32)CC1 [Cyproheptadine] | 0.58 | 0.686 | -14.7 (inactive) | -1.4 (inactive)
CN1CCN(C2=Nc3ccccc3Oc3ccc(Cl)cc32)CC1 [Loxapine] | 0.561 | 0.903 | -14.9 (inactive) | 4.82 (inactive)
CN1CC(=O)N2[C@H](c3ccc4c(c3)OCO4)c3[nH]c4ccccc4c3C[C@@H]2C1=O [Tadalafil] | 0.799 | 0.74 | -45.7 (inactive) | -34.9 (inactive)
COC(=O)C1=C(C)NC(C)=C(C(=O)OC2CCCN(Cc3ccccc3)C2)C1c1cccc([N+](=O)[O-])c1 (centres undefined) [Benidipine] | 0.524 | 0.892 | -35.3 (inactive) | -63 (inactive)
CCOC(=O)O[C@]1(C(=O)OCCl)CC[C@H]2[C@@H]3CCC4=CC(=O)C=C[C@]4(C)[C@H]3[C@@H](O)C[C@@]21C [Loteprednol etabonate] | 0.604 | 0.881 | -14.2 (inactive) | -1.58 (inactive)
CCOC(=O)c1ncn2c1CN(C)C(=O)c1cc(F)ccc1-2 [Flumazenil] | 0.859 | 0.835 | -6.81 (inactive) | -19.8 (inactive)
CC(C)[C@H](N)C(=O)OCCOCn1cnc2c(=O)nc(N)[nH]c21 [Valaciclovir] | 0.731 | 0.774 | -21.7 (inactive) | -19 (inactive)
N#Cc1ccc(C(c2ccc(C#N)cc2)n2cncn2)cc1 [letrozole] | 0.937 | 1.09 | -16.4 (inactive) | 2.49 (inactive)
CN1CCN2c3ncccc3Cc3ccccc3C2C1 (centres undefined) [Remergil] | 0.819 | 0.663 | 4.96 (inactive) | -19.4 (inactive)
COCC1=C(C(=O)OC(C)OC(=O)OC(C)C)N2C(=O)[C@@H](NC(=O)/C(=N\OC)c3csc(N)n3)[C@H]2SC1 (some centres undefined) [Cefpodoxime proxetil] | 0.721 | 0.866 | -20.2 (inactive) | -4.97 (inactive)
C=CC1=C(C(=O)O)N2C(=O)[C@@H](NC(=O)/C(=N\O)c3csc(N)n3)[C@H]2SC1 [Cefdinir] | 0.926 | 0.824 | 1.23 (inactive) | -0.0683 (inactive)
COc1ccc(C(=O)NCc2ccc(OCCN(C)C)cc2)cc1OC [Itopride] | 0.63 | 0.693 | -10.9 (inactive) | -10.7 (inactive)
COc1ccc(OC)c(C(O)CNC(=O)CN)c1 (centres undefined) [Midodrine] | 0.492 | 0.885 | -19.2 (inactive) | -8.37 (inactive)
CCN(CC)CC1CCCCN1CC(=O)N1c2ccccc2C(=O)Nc2cccnc21 (centres undefined) [Otenzepad] | 0.774 | 0.692 | -9.61 (inactive) | -15.6 (inactive)
CC(C)(C#N)c1cc(Cn2cncn2)cc(C(C)(C)C#N)c1 [Anastrozole] | 0.803 | 0.734 | -5.96 (inactive) | -11.9 (inactive)
c1ccc(-c2ccc(C(c3ccccc3)n3ccnc3)cc2)cc1 (centres undefined) [Bifonazole] | 0.241 | 1.22 | -18.8 (inactive) | -26.8 (inactive)
C[C@]12C[C@H](O)[C@H]3[C@@H](CCC4=CC(=O)CC[C@@]43C)[C@@H]1CC[C@@H]2C(=O)CO [Corticosterone] | 0.706 | 0.702 | -7.15 (inactive) | -4.49 (inactive)
CC(=O)[C@H]1CC[C@H]2[C@@H]3CCC4=CC(=O)CC[C@]4(C)[C@H]3CC[C@]12C [Progesterone] | 0.688 | 0.552 | -31.5 (inactive) | -38.4 (inactive)
CN1CCCCC1CCN1c2ccccc2Sc2ccc([S+](C)[O-])cc21 (centres undefined) [Mesoridazine] | 0.531 | 0.747 | -39.6 (inactive) | -20.4 (inactive)
